From PubChem BioAssay (NCATS)
Several values for one entry are separate records, joined by “and”; a condition that tells them apart may be missing. Equal values may be shown once. Inconclusive results are not listed. Activity calls are given as the source filed them. Unless noted, calls follow the shape of the full dose curve.

Assay: qHTS assay for small molecule activators of the p53 signaling pathway (AID 651743; active = well fitted activation curve with a large enough effect in the signal ratio, not every such curve was filed as active; the % refers to the signal ratio; also: potency is read from the fitted curve at half-maximal effect; as to activation: % of control where 0% means no effect)
Details: HCT-116 p53RE-bla, beta-lactamase FRET ratio, 16 h; activation: hits give high values
How it was run: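 After 16 hours compound treatment at 37 C, HCT-116 cells stably expressing p53RE-driven beta-lactamase were loaded with LiveBLAzer B/G FRET substrate for 2 hours at room temperature. Fluorescence intensity served as the p53 activation read-out.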

**Q.** Which activation does the source give for `c1ccc2sc(SSc3nc4ccccc4s3)nc2c1` here?
**A.** 1.84% (inactive) and -0.504% (inactive)

**Q.** For `CCCCCCCCCCCCCCCC(=O)OC(C)C`, which activation is on record?
**A.** -1.99% (inactive)

**Q.** Which Potency does the source give for `COc1cc(/C=C/C(=O)CC(=O)/C=C/c2ccc(O)c(OC)c2)ccc1O` here?
**A.** 31.6 µM (active)

**Q.** For `Nc1ccc(O)c(C(=O)O)c1`, which activation is on record?
**A.** 0.238% (inactive) and -1.06% (inactive)

**Q.** For `CCCCCCCCCCCCCCCCCC(=O)O`, which activation is on record?
**A.** 2.31% (inactive) and -5.31% (inactive) and -1.74% (inactive)

**Q.** For `O=C(O)c1cc(O)c(O)c(O)c1`, which activation is on record?
**A.** -4.32% (inactive)

**Q.** For `Nc1cc(-c2ccncc2)c[nH]c1=O`, which activation is on record?
**A.** -0.79% (inactive)

**Q.** For `COc1cc(CNC(=O)CCCC/C=C/C(C)C)ccc1O`, which activation is on record?
**A.** -1.8% (inactive) and -5.67% (inactive)

**Q.** With `C=CCCCCCCCCC(=O)O` as the molecule, how does the activation read?
**A.** -2.56% (inactive)

Assay: qHTS assay for small molecule activators of the nuclear factor-kappa B (NF-kB) signaling pathway (AID 651749; active = well fitted activation curve with a large enough effect in the signal ratio; the % refers to the signal ratio; also: % of control where 0% means no effect)
Details: NF-kB-bla ME-180 cells, beta-lactamase FRET ratio, 16 h; hits give high values
How it was run: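 Activation measured after 16 hr compound treatment at 37C, 5% CO2, of 2,000 ME-180 cells/well stably expressing an NF-kB response element–driven beta-lactamase reporter, via FRET-disruption fluorescence.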

**Q.** Which activation does the source give for `c1ccc2sc(SSc3nc4ccccc4s3)nc2c1` here?
**A.** 3.06% (inactive) and 1.84% (inactive)

**Q.** With `CCCCCCCCCCCCCCCC(=O)OC(C)C` as the molecule, how does the activation read?
**A.** 0.837% (inactive)

**Q.** With `O=C(OCc1ccccc1)c1ccccc1` as the molecule, how does the activation read?
**A.** 0.212% (inactive)

**Q.** Which activation does the source give for `Nc1ccc(O)c(C(=O)O)c1` here?
**A.** -0.163% (inactive) and 0.962% (inactive)

**Q.** For `CCCCCCCCCCCCCCCCCC(=O)O`, which activation is on record?
**A.** -1.37% (inactive) and -0.0787% (inactive)

**Q.** Which activation does the source give for `O=C(O)c1cc(O)c(O)c(O)c1` here?
**A.** -0.583% (inactive)

**Q.** For `Nc1cc(-c2ccncc2)c[nH]c1=O`, which activation is on record?
**A.** -2.44% (inactive)

**Q.** Which activation does the source give for `COc1cc(CNC(=O)CCCC/C=C/C(C)C)ccc1O` here?
**A.** 0.091% (inactive) and 0.703% (inactive)

**Q.** With `C=CCCCCCCCCC(=O)O` as the molecule, how does the activation read?
**A.** -1.28% (inactive)

Assay: qHTS assay for small molecule disruptors of the mitochondrial membrane potential - 1 hr assay (AID 651754); also: nearly all actives have a fitted effect of over 35% in size; also: potency is read from the fitted curve at half-maximal effect; as to ratio change, negative = depolarisation: % is scaled to controls: 0 for no effect and ±100 for the full control effect
Details: series mostly up to 92.2 µM; ratio change, negative = depolarisation: at the top concentration
How it was run: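 Loss of mitochondrial potential shifts the cationic dye from red mitochondrial aggregates to green cytoplasmic monomers. Cells (HepG2) are treated with compound for 1 hr before a 30 min dye incubation at 37C.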

**Q.** For `COc1cc(/C=C/C(=O)CC(=O)/C=C/c2ccc(O)c(OC)c2)ccc1O`, which Potency is on record?
**A.** 3.76 µM (active)

**Q.** For `CCCCCCCCCCCCCCCCCC(=O)O`, which “ratio change, negative = depolarisation” value is on record?
**A.** 1.08% (inactive)

**Q.** With `O=C(O)c1cc(O)c(O)c(O)c1` as the molecule, how does the “ratio change, negative = depolarisation” value read?
**A.** 2.83% (inactive)

**Q.** With `CN(C)c1ccc(C(=C2C=CC(=[N+](C)C)C=C2)c2ccccc2)cc1` as the molecule, how does the Potency read?
**A.** 0.75 µM (active)

**Q.** With `COc1cc(CNC(=O)CCCC/C=C/C(C)C)ccc1O` as the molecule, how does the “ratio change, negative = depolarisation” value read?
**A.** -15.2% (inactive)

Assay: qHTS assay for small molecule disruptors of the mitochondrial membrane potential - 5 hr assay (AID 651755); also: nearly all actives have a fitted effect of over 40% in size; also: potency is read from the fitted curve at half-maximal effect; as to ratio change, negative = disruption: % is scaled to controls: 0 for no effect and ±100 for the full control effect
Details: JC-1-type ratio dye; series mostly up to 92.2 µM; ratio change, negative = disruption: at the top concentration
How it was run: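 Membrane-potential dye readout: red aggregate (540 ex/590 em) versus green monomer (490 ex/535 em) fluorescence after 30 min dye loading, following 5 hr compound exposure at 37C of overnight-plated HepG2 cells.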

**Q.** Which Potency does the source give for `COc1cc(/C=C/C(=O)CC(=O)/C=C/c2ccc(O)c(OC)c2)ccc1O` here?
**A.** 5.96 µM (active)

**Q.** For `CCCCCCCCCCCCCCCCCC(=O)O`, which “ratio change, negative = disruption” value is on record?
**A.** 4.51% (inactive)

**Q.** Which “ratio change, negative = disruption” value does the source give for `O=C(O)c1cc(O)c(O)c(O)c1` here?
**A.** 6.54% (inactive)

**Q.** Which Potency does the source give for `CN(C)c1ccc(C(=C2C=CC(=[N+](C)C)C=C2)c2ccccc2)cc1` here?
**A.** 0.841 µM (active)

**Q.** With `COc1cc(CNC(=O)CCCC/C=C/C(C)C)ccc1O` as the molecule, how does the “ratio change, negative = disruption” value read?
**A.** -13% (inactive)
